Screening data: PubChem, several laboratories
Most compounds without a hit are left out; they make up all but 4.2% or so of the library.
RecA intein inh: blocks M. tuberculosis RecA intein splicing; P9WHJ3; cell-free RecA intein splicing, fluorescence; inhibition, % (test concentration not listed); 290,000 tested, 0.75% active; AID 2221; in the data active = inhibition above about 30%;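 note: 0% = vehicle wells and 100% = reference inhibitor control wells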
Target sequence (P9WHJ3 whole entry, looked up): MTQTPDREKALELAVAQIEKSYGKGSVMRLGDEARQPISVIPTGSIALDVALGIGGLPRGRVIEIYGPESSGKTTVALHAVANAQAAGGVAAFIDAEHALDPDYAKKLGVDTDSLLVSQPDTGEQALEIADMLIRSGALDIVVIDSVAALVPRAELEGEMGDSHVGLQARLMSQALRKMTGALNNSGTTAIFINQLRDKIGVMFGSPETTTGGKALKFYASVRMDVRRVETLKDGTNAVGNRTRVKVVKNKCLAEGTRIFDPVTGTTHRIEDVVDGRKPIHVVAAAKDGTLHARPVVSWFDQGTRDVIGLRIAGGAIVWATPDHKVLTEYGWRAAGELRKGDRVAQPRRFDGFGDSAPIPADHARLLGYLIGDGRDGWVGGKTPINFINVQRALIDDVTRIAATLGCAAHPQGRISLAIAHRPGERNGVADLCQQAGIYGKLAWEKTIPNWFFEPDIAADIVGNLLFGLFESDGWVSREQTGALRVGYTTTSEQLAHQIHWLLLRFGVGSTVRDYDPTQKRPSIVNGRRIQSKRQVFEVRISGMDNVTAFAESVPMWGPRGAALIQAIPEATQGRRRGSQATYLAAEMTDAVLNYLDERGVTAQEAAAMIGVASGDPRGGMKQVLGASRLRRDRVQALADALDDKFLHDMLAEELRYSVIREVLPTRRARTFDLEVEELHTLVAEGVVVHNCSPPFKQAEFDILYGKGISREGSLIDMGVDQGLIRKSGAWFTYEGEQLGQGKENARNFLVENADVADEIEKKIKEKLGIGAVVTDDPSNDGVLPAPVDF
BJeLR lethal: BJeLR cell viability loss; BJeLR (HRASV12) viability, CellTiter-Glo ATP luminescence, 48 h; inhibition, % (concentration not given with the values); 300,000 tested, 0.17% active; AID 1554; in the data active = inhibition above about 50%
Mtb FBA inh: inhibitors of M. tuberculosis fructose-bisphosphate aldolase; P9WQA3; purified M. tuberculosis FBA, fluorescence read-out; inhibition, % at 1 µM; 360,000 tested, 2.3% active; AID 588726; in the data active = inhibition above about 27%;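 note: 0% = vehicle and 100% = reference inhibitor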
PrPC TRFRET: cell surface PrPC inhibition, primary TR-FRET screen; 370,000 tested, 0.43% active; TR-FRET read-out; P04156; AID 720596; inhibition, % at 13.8 µM; in the data active = inhibition above about 24%; note: 0% = median of the test wells and 100% = reference compound wells
GDH-TPI inh: counter-screen for M. tuberculosis FBA inhibitors: GDH-TPI coupled enzymes; GDH-TPI coupled enzyme counterscreen, NADH absorbance; inhibition, % at 4.8 µM; 360,000 tested, 1.2% active; AID 588335; in the data active = inhibition above about 30%;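 note: 0% = DMSO wells and 100% = wells lacking the enzyme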
Numbers without * were called inactive; i = inactive; . = no result given; + = active, no number.

SMILES	RecA intein inh	BJeLR lethal	Mtb FBA inh	PrPC TRFRET	GDH-TPI inh
CC(=O)c1ccc(N2CCN(C(=O)CCCn3c(=S)[nH]c4cc5c(cc4c3=O)OCO5)CC2)cc1	.	.	-0.3	9.2	34.7*
CCN(CCC#N)c1ccc(/C=N/Nc2nc(C)cc(=O)[nH]2)c(C)c1	-3.8	4.1	8.4	8.7	45.2*
Cc1cccc(NC2=C(Cl)C(=O)OC2OC(=O)c2ccco2)c1 (centres undefined)	41.7*	-8.1	1.6	4.0	0.6
Cc1cc(OCC(=O)N2CCC(C(=O)NCC(C)C)CC2)c2c3c(c(=O)oc2c1)CCCC3	0.9	1.4	6.3	3.6	6.0
COc1ccccc1CCn1cnc(-c2ccc(Cl)cc2)c1CC(C)C	.	.	.	3.9	.
COc1ccc(C(C(=O)N(C)C2CCCC2)N(Cc2ccc(F)cc2)C(=O)c2cc(C)on2)cc1OC (centres undefined)	.	.	.	3.0	.
Cc1ccc(-c2ccc(C(=O)Nc3ccccc3)o2)c2ccccc12	10.3	-8.5	8.9	3.1	7.6
COCCCNC(=O)c1cc2c(=O)n3cccc(C)c3nc2n(C(C)C)c1=N	-407.8	-0.6	+	-6.8	-0.9
Cc1ccc(S(=O)(=O)/N=C2/NC(=O)/C(=C\c3ccco3)S2)cc1	.	.	-0.3	-3.0	22.5
COc1cc2c(cc1OC)-c1cc3ccc(OC)c(OC)c3c[n+]1CC2	.	.	-1.2	-45.9	59.4*
COc1cc(/C=C/C(=O)OCC(=O)Nc2ccc(S(N)(=O)=O)cc2)ccc1O	-1.5	1.3	2.5	-3.6	27.9
CC(=O)c1cc(-c2ccccc2)n(CC(=O)NCc2ccccc2)c1C	.	.	.	9.9	.
O=C(/C=C/c1ccccc1)Nc1nnc(-c2ccco2)o1	-4.7	-3.0	-2.6	2.9	45.1*
C=CCN1C(=O)[C@@H](CC(=O)N2CCSCC2)[C@]2(C(=O)OCC)CCCCC/C=C/12	.	.	.	5.1	.
O=C(Nc1cccc(C(F)(F)F)c1)OC1CC2CC1[C@H]1CCCCN1[C@H]2Cc1ccccc1 (some centres undefined)	.	.	.	3.1	.
CC(C)c1ccc2oc(-c3ccc(N)cc3)nc2c1	1.4	-14.4	191.2*	-3.1	28.9
Fc1ccc(-c2nc3ccccc3[nH]2)cc1	0.1	3.3	7.8	-1.1	14.4
Cc1ccc(/C=N/NC(=O)c2ccc(Br)o2)s1	2.1	4.9	-3.5	3.2	30.7*
Cc1c(CCC(=O)NCCCN2CCCC2=O)c(=O)oc2cc(O)ccc12	-54.5	1.2	+	1.1	18.6
CN(C)/C=C/C(=O)c1cccc(C(F)(F)F)c1	-0.8	-5.2	2.9	1.7	50.0*
Cc1nc2ccccn2c(=O)c1NC(=O)c1ccco1	.	.	-4.1	-4.8	16.4
CCOc1ccccc1-c1ccc(C(=O)NCc2ccccc2)o1	10.6	-5.8	+	1.2	13.6
CCOC(=O)Cc1cc(=O)n2[nH]cc(-c3cccc(Br)c3)c2n1	1.1	7.0	26.3	6.7	8.3
CC1CN(C(=O)/C=C/c2ccc3c(c2)OCO3)CC(C)O1 (centres undefined)	4.9	-17.6	9.3	-11.8	34.8*
CC(/C=C/c1ccc2c(c1)OCO2)=N/NC(=O)c1ccncc1	-0.4	-12.1	-3.4	-0.2	47.5*
SMILES	RecA intein inh	BJeLR lethal	Mtb FBA inh	PrPC TRFRET	GDH-TPI inh
CN(C)S(=O)(=O)c1cccc(C(=O)N/N=C\c2ccccc2)c1	.	.	.	0.3	.
COc1cc(C(C#N)N2CCC(c3ccccc3)=N2)ccc1O (centres undefined)	0.8	-15.9	0.5	-6.0	36.2*
O=C(Nc1cccc2ccccc12)c1ccc([N+](=O)[O-])cc1	-0.3	-5.2	-0.1	-35.2	4.2
Cc1cc(=O)[nH]c(N/N=C/c2ccc(N(C)C)cc2)n1	-7.8	-3.6	13.6	-3.5	35.0*
CCOc1ccc(N2C(=O)C(Cl)=C(N3CCOCC3)C2=O)cc1	.	1.9	-1.3	-6.0	4.6
Cc1ccc2nc(-c3cccc(N)c3)[nH]c2c1	0.5	11.8	137.0*	1.4	8.4
O=c1[nH]ncc(N/N=C/c2ccccc2)c1Cl	0.3	-20.0	0.4	-10.5	79.7*
Cc1nc(SCC(=O)N(C)c2ccccc2)[nH]c(=O)c1C	.	.	.	2.0	.
Cn1cc(C(=O)N2CCCCCC2)c(=O)c2cc(S(=O)(=O)N3CCCCC3)ccc21	-1.2	-7.4	-1.1	-4.5	5.2
Cc1cc(Cl)ccc1OCC(=O)N/N=C/c1ccc[nH]1	.	.	.	1.9	.
Cc1ccsc1/C=N\Nc1cn[nH]c(=O)c1Cl	-2.4	1.5	-3.0	-7.7	29.9
COC(=O)CC[C@H](/C=C/C(=O)OC(C)(C)C)Sc1ccc(C(C)(C)C)cc1	.	.	.	5.5	.
Cc1ccc(S(=O)(=O)N2CCCc3nc(-c4ccc(F)cc4)ccc32)cc1	.	.	.	9.2	.
COc1ccc2cc(C(=O)C3CCCN(C(=O)CSc4nnc(C)o4)C3)ccc2c1 (centres undefined)	-0.2	-4.5	126.1*	-6.5	17.1
